Data reported in PubChem BioAssay.
Active and inactive are the calls of the source.

Experiments:
Albumin (Bos taurus) = Albumin (Bos taurus) (UniProt P02769); test: bovine serum albumin binders on microarray, profiling panel, artefact control for SMM control protein annotation, biochemical, small-molecule microarray, Alexa647 label, 635/667 nm fluorescence (AID 1118); details: BSA-A647 binding, fluorescence 635 nm, higher = more signal;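 note: score merges 667 nm emission intensity and signal-to-noise per printed compound spot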
[1] = small-molecule microarray binders of probe aXIP, primary screen, biochemical, NeuroSMM set, 635/667 nm fluorescence (AID 1119); details: higher = more signal, called active from +8 up or from −8 down;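 note: probe is the protein aXip251-270 applied at 1 µg/mL to compound-printed slides; binding of probe to printed compounds measured as 667 nm fluorescence plus signal to noise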
[2] = small-molecule binders of probe aNOTCH3, primary screen, biochemical, small-molecule microarray, 635/667 nm fluorescence (AID 1120); details: higher = more signal;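 note: probe is a biotin-tagged antibody raised against NOTCH3 rather than NOTCH3 protein; score merges spot fluorescence near 667 nm with spot signal to noise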
[3] = small-molecule binders of probe aNOTCH2, primary screen, biochemical, small-molecule microarray, 635/667 nm fluorescence (AID 1121); details: higher = more signal;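 note: score merges feature fluorescence read at 667 nm with its signal to noise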
[4] = target: Carbonic anhydrase 2 (Homo sapiens) (UniProt P00918); test: CAII small-molecule binders, profiling panel, biochemical, small-molecule microarray, Alexa647-labelled CAII (AID 1122); details: CAII-A647 binding fluorescence, higher = more signal
[5] = COS7 lysate on small-molecule microarray, probe aHis, 635 nm (AID 1123); details: COS7 cell lysate, fluorescence, higher = more signal;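 note: z-score combines 667nm fluorescence intensity with signal-to-noise per printed compound spot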
[6] = compound binding in COS7 lysate, probe aLAP1, primary screen, cell lysate, small-molecule microarray (AID 1124); details: probe aLAP1, fluorescence, higher = more signal;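 note: lysate comes from COS7 cells expressing LAP1 and is applied at 0.3 µg/mL; score merges spot fluorescence near 667 nm with signal-to-noise over triplicate slides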
Sam68 (KHDRBS1) = test: Sam68 small-molecule binders, primary screen, biochemical, small-molecule microarray, 635 nm fluorescence (AID 1125); details: small-molecule microarray binding, higher = more signal;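 note: score merges 667 nm channel intensity with signal to noise over triplicate slides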
[7] = test system: Chordin-like protein 2 (CHRDL2); test: CHRDL2 small-molecule binders, primary screen, biochemical, small-molecule microarray, 635 nm fluorescence (AID 1126); details: small-molecule microarray binding, fluorescence 635 nm; higher = more signal;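 note: printed compound slides probed with Chrdl2 protein at 4 µg/mL for 1 h at 4 C; score merges 667 nm emission intensity with signal to noise over three replicate slides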
[8] = target: Concanavalin-A (Canavalia ensiformis) (UniProt P02866); test: ConA small-molecule binders, primary screen, artefact control for SMM control protein annotation, biochemical, small-molecule microarray, Alexa647 label, 635 nm (AID 1127); details: ConA-A647 binding fluorescence, higher = more signal;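 note: z combines 667 nm emission intensity with signal-to-noise across three replicate slides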
[9] = anti-His antibody binders, primary screen, artefact control for SMM control protein annotation, biochemical, small-molecule microarray, 635 nm fluorescence (AID 1128); details: anti-His Alexa647 antibody binding, higher = more signal;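 note: score merges feature fluorescence with signal-to-noise for each printed compound spot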
[10] = test system: Human papillomavirus type 1a E7 protein (residues 1-88); test: HPV1a E7 small-molecule binders, primary screen, biochemical, small-molecule microarray, residues 1-88, 635 nm (AID 1129); details: small-molecule microarray binding, fluorescence 635 nm; higher = more signal
[11] = target: Focal adhesion kinase 1 (Homo sapiens) (UniProt Q05397); test: small-molecule microarray binders of FAK, primary screen, biochemical, 635/667 nm fluorescence, BSA, DTT (AID 1130); details: PTK2 binding, 635 nm fluorescence, higher = more signal;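 note: composite of spot emission at 667 nm and signal to noise over triplicate slides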
[12] = test system: Fibrinogen (Alexa647-labelled); test: fibrinogen binders on compound microarrays, profiling panel, artefact control for SMM control-protein annotation, biochemical, small-molecule microarray, 635/667 nm fluorescence (AID 1131); details: fibrinogen-A647 binding fluorescence, higher = more signal;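 note: z-score merges 667 nm fluorescence with per-spot signal-to-noise over triplicate slides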
[13] = target: Follistatin (Homo sapiens) (UniProt P19883); test: follistatin binders on small-molecule microarrays, primary screen, biochemical, small-molecule microarray, 635/667 nm fluorescence (AID 1132); details: FST binding, 635 nm fluorescence, higher = more signal
[14] = target: Fibroblast growth factor 2 (Homo sapiens) (UniProt P09038); test: FGF2 binders on small-molecule microarrays, primary screen, biochemical, small-molecule microarray, 635/667 nm fluorescence (AID 1133); details: small-molecule microarray binding, FGF2, fluorescence 635/667; higher = more signal
[15] = mitochondrial membrane potential change in A549 cells, profiling panel, cell-based, JC-1 fluorescence, basal, 24 h, 100 nL (AID 1138); details: higher = more signal;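 note: A549 lung adenocarcinoma cells under basal conditions with no added stimulus; test concentration not given here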
Lefty1 = Lefty1 binders on small-molecule microarrays, primary screen, biochemical, small-molecule microarray, 635/667 nm fluorescence (AID 1139); details: small-molecule microarray binding, fluorescence 635/667; higher = more signal
[16] = test system: wheat germ agglutinin (Triticum aestivum), Alexa647-labelled; test: wheat germ agglutinin binders on compound microarrays, profiling panel, artefact control for SMM control-protein annotation, biochemical, small-molecule microarray, 635/667 nm fluorescence (AID 1140); details: WGA-A647 binding, 635 nm fluorescence, higher = more signal;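 note: score merges 667 nm feature emission with signal to noise over triplicate slides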
[17] = target: Luciferin 4-monooxygenase (Photinus pyralis) (UniProt P08659); test: firefly luciferase enzyme inhibitors, primary screen, biochemical, luminescence, purified enzyme, 2006 set (AID 1141); details: SteadyGlo luminescence, 30 min, higher = more signal, called active from +8 up or from −8 down;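 note: cell-free assay with purified firefly luciferase at 100 ng per well in PBS; test concentration not given here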
Sequence of Luciferin 4-monooxygenase (Photinus pyralis) (P08659 whole entry, looked up): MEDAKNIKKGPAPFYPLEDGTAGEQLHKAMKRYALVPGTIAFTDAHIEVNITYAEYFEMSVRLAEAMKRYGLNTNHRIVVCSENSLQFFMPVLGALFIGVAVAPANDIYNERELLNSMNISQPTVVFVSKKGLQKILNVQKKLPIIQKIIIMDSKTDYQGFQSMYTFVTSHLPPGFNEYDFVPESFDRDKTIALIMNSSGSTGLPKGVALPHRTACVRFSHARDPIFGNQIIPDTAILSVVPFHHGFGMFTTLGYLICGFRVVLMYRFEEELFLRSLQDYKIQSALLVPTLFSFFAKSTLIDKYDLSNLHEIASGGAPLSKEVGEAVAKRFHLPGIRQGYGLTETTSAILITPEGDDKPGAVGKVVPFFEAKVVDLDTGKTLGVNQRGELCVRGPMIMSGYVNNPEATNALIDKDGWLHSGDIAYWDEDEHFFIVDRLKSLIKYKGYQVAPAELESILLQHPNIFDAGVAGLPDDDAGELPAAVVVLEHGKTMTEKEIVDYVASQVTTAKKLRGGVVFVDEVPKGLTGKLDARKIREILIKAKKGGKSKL

Sequence of Albumin (Bos taurus) (P02769 whole entry, looked up): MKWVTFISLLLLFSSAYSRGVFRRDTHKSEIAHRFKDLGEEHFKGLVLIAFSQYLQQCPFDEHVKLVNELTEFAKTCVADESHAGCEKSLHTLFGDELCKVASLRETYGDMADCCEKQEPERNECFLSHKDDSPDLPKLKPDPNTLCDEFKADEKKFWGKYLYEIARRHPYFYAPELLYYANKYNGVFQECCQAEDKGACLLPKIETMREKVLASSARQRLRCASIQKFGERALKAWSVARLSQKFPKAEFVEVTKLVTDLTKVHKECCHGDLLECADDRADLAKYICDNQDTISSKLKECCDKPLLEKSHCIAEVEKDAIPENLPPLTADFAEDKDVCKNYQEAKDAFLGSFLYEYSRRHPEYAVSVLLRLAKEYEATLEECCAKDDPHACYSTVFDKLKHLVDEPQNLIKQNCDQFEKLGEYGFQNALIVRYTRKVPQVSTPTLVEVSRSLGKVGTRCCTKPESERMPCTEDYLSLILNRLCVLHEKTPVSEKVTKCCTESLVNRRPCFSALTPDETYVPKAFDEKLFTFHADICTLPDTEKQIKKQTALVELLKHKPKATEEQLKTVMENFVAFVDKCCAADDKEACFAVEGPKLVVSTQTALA
Sequence of Focal adhesion kinase 1 (Homo sapiens) (Q05397 whole entry, looked up): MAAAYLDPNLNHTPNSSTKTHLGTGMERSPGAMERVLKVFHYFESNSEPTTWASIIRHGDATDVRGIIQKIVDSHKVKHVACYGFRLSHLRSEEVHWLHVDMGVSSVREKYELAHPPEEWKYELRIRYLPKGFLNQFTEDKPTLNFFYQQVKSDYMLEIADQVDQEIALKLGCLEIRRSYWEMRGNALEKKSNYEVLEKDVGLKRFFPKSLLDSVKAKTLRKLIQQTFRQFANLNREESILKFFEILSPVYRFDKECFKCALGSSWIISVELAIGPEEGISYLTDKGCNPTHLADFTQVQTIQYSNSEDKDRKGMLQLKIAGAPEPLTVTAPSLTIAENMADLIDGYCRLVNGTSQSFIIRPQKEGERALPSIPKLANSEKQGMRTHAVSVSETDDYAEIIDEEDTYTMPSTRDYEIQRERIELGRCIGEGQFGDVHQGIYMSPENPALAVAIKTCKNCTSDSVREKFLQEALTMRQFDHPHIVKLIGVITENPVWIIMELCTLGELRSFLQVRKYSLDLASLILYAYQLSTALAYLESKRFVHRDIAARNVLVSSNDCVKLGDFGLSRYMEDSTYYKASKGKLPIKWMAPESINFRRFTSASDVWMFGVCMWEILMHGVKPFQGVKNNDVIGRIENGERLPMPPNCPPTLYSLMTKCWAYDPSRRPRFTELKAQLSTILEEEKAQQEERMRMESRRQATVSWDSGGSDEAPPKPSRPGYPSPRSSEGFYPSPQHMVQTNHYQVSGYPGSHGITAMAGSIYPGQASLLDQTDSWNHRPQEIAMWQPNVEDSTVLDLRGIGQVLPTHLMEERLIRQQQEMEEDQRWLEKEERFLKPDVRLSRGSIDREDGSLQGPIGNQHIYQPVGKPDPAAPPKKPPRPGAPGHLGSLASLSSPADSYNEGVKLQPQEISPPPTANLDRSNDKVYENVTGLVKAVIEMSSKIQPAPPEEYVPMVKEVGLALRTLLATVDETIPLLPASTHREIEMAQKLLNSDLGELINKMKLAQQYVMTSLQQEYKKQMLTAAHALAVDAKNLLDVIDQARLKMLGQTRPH
Sequence of Follistatin (Homo sapiens) (P19883 whole entry, looked up): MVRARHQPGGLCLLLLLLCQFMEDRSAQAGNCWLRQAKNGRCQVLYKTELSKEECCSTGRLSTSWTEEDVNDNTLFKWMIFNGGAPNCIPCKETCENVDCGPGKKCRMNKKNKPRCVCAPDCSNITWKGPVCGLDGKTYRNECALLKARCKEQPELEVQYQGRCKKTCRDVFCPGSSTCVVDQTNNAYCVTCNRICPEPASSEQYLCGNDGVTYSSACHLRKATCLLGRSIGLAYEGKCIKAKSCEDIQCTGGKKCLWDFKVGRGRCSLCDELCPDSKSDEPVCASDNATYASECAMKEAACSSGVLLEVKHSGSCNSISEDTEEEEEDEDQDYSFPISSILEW
Sequence of Fibroblast growth factor 2 (Homo sapiens) (P09038 whole entry, looked up): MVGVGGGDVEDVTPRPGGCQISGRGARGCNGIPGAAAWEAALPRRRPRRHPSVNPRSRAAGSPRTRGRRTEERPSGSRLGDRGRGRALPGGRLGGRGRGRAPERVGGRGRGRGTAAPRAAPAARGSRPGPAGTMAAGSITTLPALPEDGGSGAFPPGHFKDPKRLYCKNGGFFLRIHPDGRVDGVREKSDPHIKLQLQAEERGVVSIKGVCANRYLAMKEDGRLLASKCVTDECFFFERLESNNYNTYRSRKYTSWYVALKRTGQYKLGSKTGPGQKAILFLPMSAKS
Sequence of Concanavalin-A (Canavalia ensiformis) (P02866 whole entry, looked up): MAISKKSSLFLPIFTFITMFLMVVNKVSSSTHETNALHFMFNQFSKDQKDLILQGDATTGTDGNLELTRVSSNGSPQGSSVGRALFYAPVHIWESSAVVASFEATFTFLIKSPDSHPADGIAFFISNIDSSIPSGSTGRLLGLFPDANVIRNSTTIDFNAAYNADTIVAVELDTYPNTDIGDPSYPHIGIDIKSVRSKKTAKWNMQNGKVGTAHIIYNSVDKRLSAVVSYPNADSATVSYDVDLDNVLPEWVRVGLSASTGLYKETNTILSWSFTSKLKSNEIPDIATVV

Row | Compound | composite z-score (Albumin (Bos taurus)) | composite Z-score [1] | composite z-score [2] | composite z-score [3] | composite z-score [4] | composite z-score [5] | composite z-score [6] | composite z-score (Sam68 (KHDRBS1)) | composite z-score [7] | composite z-score [8] | composite z-score [9] | composite z-score [10] | composite z-score [11] | composite z-score [12] | composite z-score [13] | composite z-score [14] | z-score [15] | composite z-score (Lefty1) | composite z-score [16] | z-score [17]
1 | Oc1ccc2cc[n+](Cc3sc4ccccc4c3Cl)cc2c1 | -0.49 | 0.598 (inactive) | 0.0854 | -0.0694 | 0.888 | 2.88 | 1.07 | -0.702 | 0.617 | 0.376 | -0.146 | -0.537 | 0.703 | -0.462 | 1.33 | 0.567 | -0.832 | 0.506 | 1.14 | -0.226 (inactive)
2 | CC[C@@H]1C=C(C(=O)O)[C@H](c2ccc(Br)cc2)N1S(=O)(=O)c1ccc(C)cc1 | 0.66 | 0.142 (inactive) | 0.167 | -0.0649 | 0.709 | 2.01 | 0.98 | 0.93 | 0.173 | 0.882 | 0.153 | 1.04 | 0.453 | 0.886 | 0.076 | -0.0934 | -0.785 | 0.0429 | 0.554 | 0.942 (inactive)
3 | CC(=O)NCCCC[C@@H]1NC(=O)[C@H]2C[C@@H](C(=O)NCCCCCCNC(=O)CS)[C@@H](c3ccc(O)cc3)N2C1=O | -1.4 | 0.239 (inactive) | -0.216 | -0.185 | 0.727 | 2.68 | 0.0073 | 0.0719 | -0.205 | -0.366 | 2.48 | 0.432 | 0.458 | -0.397 | -0.409 | 0.141 | -1.08 | -0.712 | 0.485 | -0.644 (inactive)
4 | [N-]=[N+]=NCc1ccccc1[C@@H]1OC(c2ccc(OCCCO)cc2)=N[C@]1(Cc1ccccc1)C(=O)NCC(O)CO (stereo not given in full) | 1.05 | 1.57 (inactive) | 0.271 | 0.109 | 0.546 | 3.09 | 1.18 | 1.22 | -0.549 | 0.306 | 1.9 | 1.19 | 0.443 | 0.958 | 0.973 | 1.52 | 0.529 | -1.3 | 0.718 | -0.0075 (inactive)
5 | COc1ccc(C#Cc2ccc3c(c2)[C@]2(C(=O)N3)[C@H](c3ccccc3OCCO)N3[C@H](c4ccccc4)[C@H](c4ccccc4)OC(=O)[C@H]3[C@@H]2C(=O)Nc2nc3ccccc3s2)cc1 | 0.187 | 0.317 (inactive) | 1.12 | 0.0559 | 0.327 | 0.646 | 0.0878 | 1.31 | 0.886 | 0.931 | 1.5 | 1.16 | 0.717 | 0.767 | 1.25 | 1.19 | -2.28 | 1.33 | 0.828 | -1.36 (inactive)
6 | NC(=O)N1C(=O)C2C(C1=O)C1C=C(c3ccc(CO)cc3)C2C(c2cccs2)N1Cc1cccc(OC(F)(F)F)c1 (stereo not given) | -0.137 | 0.29 (inactive) | 0.111 | -0.0449 | 0.72 | 0.669 | 0.798 | -0.882 | 0.38 | -0.0204 | 1.16 | 0.0253 | 0.556 | -0.0767 | 0.704 | -0.365 | 1.22 | 0.444 | 0.949 | -2.17 (inactive)
7 | COC(=O)[C@@]1(Cc2ccccc2)N=C(c2ccc(OCCCO)cc2)O[C@H]1c1ccccc1 | 0.103 | 0.216 (inactive) | -0.17 | -0.0179 | 0.624 | 2.76 | 1.07 | -0.0634 | 0.0607 | 0.889 | 2.44 | 1.2 | 0.428 | -0.381 | 0.385 | 1.65 | -0.56 | -0.63 | 0.609 | -5.51 (inactive)
8 | CC1(C)C2C=C(C(O)C3C=CC4C(=O)NC(=O)C4N3Nc3ccc(Cl)cc3Cl)C[C@@H]1C2 (stereo not given in full) | 0.818 | 0.392 (inactive) | 0.323 | 0.155 | 0.423 | 1.24 | 0.906 | 0.337 | 0.061 | 0.899 | 1.26 | 0.87 | -0.167 | 0.606 | 1.02 | -0.169 | -1.44 | 0.317 | 0.698 | 0.155 (inactive)
9 | OCCCC1=CC(c2cccs2)N(Cc2cc3c(cc2Br)OCO3)CC1 (stereo not given) | 0.252 | 0.027 (inactive) | -0.0044 | -0.147 | 0.509 | 0.713 | 0.242 | 0.242 | -0.0561 | 0.795 | 0.992 | 0.213 | 0.585 | 0.772 | 0.333 | 0.076 | 1.39 | 0.433 | 0.929 | -0.0407 (inactive)
10 | C=CCOC(=O)[C@H]1[C@@H]2C(=O)O[C@@H](c3ccccc3)[C@@H](c3ccccc3)N2[C@@H](c2ccc(OCCOC(=O)[C@H]3C[C@H]4C(=O)N[C@@H](CCCCNC(C)=O)C(=O)N4[C@H]3c3cccc(OCCO)c3)cc2)[C@]12C(=O)Nc1ccccc12 | -0.168 | 0.93 (inactive) | -0.0026 | -0.114 | 0.392 | 2.16 | 0.168 | 1.25 | 1.31 | 1.15 | 2.14 | 1.18 | -0.333 | 0.525 | 1.31 | 1.53 | -0.472 | 1.08 | 0.38 | -0.487 (inactive)
11 | CCOC(=O)C[C@H]1[C@H](OC(=O)c2ccc(C(=O)c3ccccc3)cc2)[C@@H](NC(=O)c2ccccc2)c2cc(OCCCO)ccc2N1C(=O)Cc1ccc(OC)cc1 | 0.346 | 0.713 (inactive) | 0.0242 | -0.0624 | 0.0172 | 0.445 | -0.171 | 0.226 | 0.0542 | 0.163 | -0.239 | -0.158 | 0.0147 | 0.204 | 0.0257 | -0.358 | 2.33 | 0.545 | -0.0653 | -0.863 (inactive)
